# Data: ChEMBL document CHEMBL1157539, “Thousands of chemical starting points for antimalarial lead identification” (Nature, 2010)
# Tested on: Plasmodium falciparum
# Test: GSK_TCMDC: Inhibition of Plasmodium falciparum 3D7 in whole red blood cells, using parasite LDH activity as an index of growth. Test compounds present at 2uM
# Type: functional
row,SMILES,Inhibition [%]
1,CC(C)(C)c1ccccc1OC(=O)c1ccccc1,95
2,O=C(O)C(F)(F)F.c1ccc(CCNCc2cccc(-c3ccc(CNc4ccc5ncccc5c4)cc3)c2)cc1,93
3,CCCN(CCC)CCCOc1ccc(C(=O)c2c(-c3ccc(OCCCN(CCC)CCC)cc3)oc3ccc(Cl)cc23)cc1.Cl,96
4,CC(=O)c1ccc(NC(=O)C2c3ccccc3C(=O)N(CC(C)C)C2c2cccs2)cc1 (stereo not drawn),99
5,C=CCc1cc(Cc2cnc(N)nc2N)c2ccc(C)nc2c1O,84
6,Cl.c1ccc(-c2cc(NCCNc3cc(-c4ccccc4)nc4ccccc34)c3ccccc3n2)cc1,99
7,COc1ccc(F)cc1-c1cccc(CNC2CCN(CC3Cn4c(=O)ccc5ccc(F)c3c54)CC2)c1.O=C(O)C(F)(F)F (stereo not drawn),100
8,COc1ccccc1-n1ccnc1SCC(=O)Nc1cccc(C(F)(F)F)c1,95
9,O=c1cc(NCCCNCc2cc(C(F)(F)F)ccc2F)[nH]c2ccccc12,94
10,Cc1ccc(OCCCCONC(=O)c2ccccc2)cc1,96
11,Cc1ccc(C)c(NC(=O)Nc2ccc(Nc3nc(C)cc(N4CCOCC4)n3)cc2)c1,98
12,N=C(N)NC(=O)Nc1cc(F)c(Cl)c(Br)c1,100
13,CC(CC(=O)NCC1(c2ccc(F)cc2Cl)CCOCC1)C(=O)c1ccc(Cl)cc1 (stereo not drawn),99
14,CN(CCCNc1ccc(C(=O)Nc2ccc(C(F)(F)F)cc2)cc1[N+](=O)[O-])Cc1ccccc1,100
15,Nc1cc2c(C3CCN(CC4CCN(C(=O)/C=C/c5ccc(Cl)c(Cl)c5)CC4)CC3)c[nH]c2cn1,100
16,Cc1cc(N)nc2ccc(-c3ccc(CN)cc3)cc12,100
17,CN1CCCc2ccc(NC(=O)c3cnc(-c4ccccc4)cn3)cc21,87
18,CCNCc1ccc(-c2cccc(-c3nc4ccccc4[nH]3)c2)cc1.O=C(O)C(F)(F)F,100
19,CCCCOC(=O)c1ccc(Nc2cc(C)nc3ccc(OC)cc23)cc1,100
20,Cc1cccc2nc(-c3cccc(-c4cccc(NC(=O)CNc5ccc(C(N)=O)cc5)c4)c3)[nH]c12,100

row,SMILES,Inhibition [%]
1,CCCOc1ccc2ccccc2c1CNCCCCCCNCc1c(OCCC)ccc2ccccc12.CS(=O)(=O)O,94
2,O=C(NC1CCC(N2CCN(c3cccc(C(F)(F)F)c3)CC2)CC1)c1cc2ccccc2[nH]1 (stereo not drawn),99
3,CN(C)Cc1ccc(-c2cc3c(-c4ccc(CN(C)C)cc4)ccnc3[nH]2)cc1.O=C(O)C(F)(F)F,100
4,COc1ccc(C2C(C(=O)OC3CCCCC3)=C(C)NC3=C2C(=O)CCC3)cc1Br (stereo not drawn),95
5,Nc1cc(-c2ccc3ccccc3c2)nc2ccccc12,99
6,CC(C)NCc1ccc(-c2cccc(-c3nc4ccccc4[nH]3)c2)cc1.O=C(O)C(F)(F)F,100
7,CCOC(=O)CNCC(=O)c1ccc(OCc2ccccc2)cc1.Cl,95
8,O=C(C=Cc1ccc(Cl)c(Cl)c1)NCCCCCN1CCC(CCCNS(=O)(=O)c2ccc(F)cc2)CC1,93
9,Cc1ncccc1C(=O)Nc1cccc(-c2cccc(-c3nc4cccc(C)c4[nH]3)c2)c1,93
10,N#Cc1ccccc1N1CCN(C2CCC(NC(=O)c3n[nH]c4cc(C(F)(F)F)ccc34)CC2)CC1 (stereo not drawn),84
11,COc1cc(CNC[C@@H](O)[C@H](Cc2ccccc2)NC(=O)c2cc(OC(C)C)cc(N3CCCCS3(=O)=O)c2)cc(OC)c1.Cl,100
12,Cc1ccc(CN2CCCN(Cc3cccc(C(=O)Nc4ccc(C(C)(C)C)cc4)c3)CC2)s1.O=C(O)C(F)(F)F,85
13,CCCNCc1ccc(-c2ccc(CN(CCOC)C(=O)Cc3cccnc3)cc2)nc1.O=C(O)C(F)(F)F,92
14,Cc1cccc2nc(-c3ccc(-c4ccc(CN5CCN(C6CCN(C)CC6)CC5)cc4)s3)[nH]c12.O=C(O)C(F)(F)F,100
15,Cc1nc(C)c(-c2ccc(Cl)cc2Cl)c(O)c1Br,87
16,CN1CCN(c2ccc(-c3nc4ccc(OCc5cc(Cl)cc(Cl)c5)c(C(N)=O)c4[nH]3)cc2)CC1,100
17,O=C(/C=C/c1ccc(Cl)c(Cl)c1)NCCCCCN1CCCC(CNC(=O)Nc2ccc(Oc3ccccc3)cc2)C1 (stereo not drawn),99
18,O=C(CC(=O)C(F)(F)F)c1ccc2c(c1)OCO2,96
19,CC(C)C[C@H](NC(=O)c1cc2cc(OCCN3CCNCC3)ccc2o1)C(=O)NC1CC[C@@H](C)N(C(=O)Nc2ccc(Cl)cc2)CC1=O.O=C(O)C(F)(F)F (stereo partly drawn),90

# Tested on: Plasmodium falciparum
# Test: GSK_TCMDC: Inhibition of Plasmodium falciparum Dd2 in whole red blood cells, using parasite LDH activity as an index of growth. Test compounds present at 2uM
# Type: functional
row,SMILES,Inhibition [%]
1,CC(C)(C)c1ccccc1OC(=O)c1ccccc1,2
2,O=C(O)C(F)(F)F.c1ccc(CCNCc2cccc(-c3ccc(CNc4ccc5ncccc5c4)cc3)c2)cc1,27
3,CCCN(CCC)CCCOc1ccc(C(=O)c2c(-c3ccc(OCCCN(CCC)CCC)cc3)oc3ccc(Cl)cc23)cc1.Cl,95
4,CC(=O)c1ccc(NC(=O)C2c3ccccc3C(=O)N(CC(C)C)C2c2cccs2)cc1 (stereo not drawn),51
5,C=CCc1cc(Cc2cnc(N)nc2N)c2ccc(C)nc2c1O,3
6,Cl.c1ccc(-c2cc(NCCNc3cc(-c4ccccc4)nc4ccccc34)c3ccccc3n2)cc1,11
7,COc1ccc(F)cc1-c1cccc(CNC2CCN(CC3Cn4c(=O)ccc5ccc(F)c3c54)CC2)c1.O=C(O)C(F)(F)F (stereo not drawn),27
8,COc1ccccc1-n1ccnc1SCC(=O)Nc1cccc(C(F)(F)F)c1,96
9,O=c1cc(NCCCNCc2cc(C(F)(F)F)ccc2F)[nH]c2ccccc12,43
10,Cc1ccc(OCCCCONC(=O)c2ccccc2)cc1,1
11,Cc1ccc(C)c(NC(=O)Nc2ccc(Nc3nc(C)cc(N4CCOCC4)n3)cc2)c1,48
12,N=C(N)NC(=O)Nc1cc(F)c(Cl)c(Br)c1,50
13,CC(CC(=O)NCC1(c2ccc(F)cc2Cl)CCOCC1)C(=O)c1ccc(Cl)cc1 (stereo not drawn),91
14,CN(CCCNc1ccc(C(=O)Nc2ccc(C(F)(F)F)cc2)cc1[N+](=O)[O-])Cc1ccccc1,48
15,Nc1cc2c(C3CCN(CC4CCN(C(=O)/C=C/c5ccc(Cl)c(Cl)c5)CC4)CC3)c[nH]c2cn1,94
16,Cc1cc(N)nc2ccc(-c3ccc(CN)cc3)cc12,93
17,CN1CCCc2ccc(NC(=O)c3cnc(-c4ccccc4)cn3)cc21,82
18,CCNCc1ccc(-c2cccc(-c3nc4ccccc4[nH]3)c2)cc1.O=C(O)C(F)(F)F,18
19,CCCCOC(=O)c1ccc(Nc2cc(C)nc3ccc(OC)cc23)cc1,96
20,Cc1cccc2nc(-c3cccc(-c4cccc(NC(=O)CNc5ccc(C(N)=O)cc5)c4)c3)[nH]c12,56

row,SMILES,Inhibition [%]
1,CCCOc1ccc2ccccc2c1CNCCCCCCNCc1c(OCCC)ccc2ccccc12.CS(=O)(=O)O,90
2,O=C(NC1CCC(N2CCN(c3cccc(C(F)(F)F)c3)CC2)CC1)c1cc2ccccc2[nH]1 (stereo not drawn),22
3,CN(C)Cc1ccc(-c2cc3c(-c4ccc(CN(C)C)cc4)ccnc3[nH]2)cc1.O=C(O)C(F)(F)F,96
4,COc1ccc(C2C(C(=O)OC3CCCCC3)=C(C)NC3=C2C(=O)CCC3)cc1Br (stereo not drawn),94
5,Nc1cc(-c2ccc3ccccc3c2)nc2ccccc12,52
6,CC(C)NCc1ccc(-c2cccc(-c3nc4ccccc4[nH]3)c2)cc1.O=C(O)C(F)(F)F,34
7,CCOC(=O)CNCC(=O)c1ccc(OCc2ccccc2)cc1.Cl,43
8,O=C(C=Cc1ccc(Cl)c(Cl)c1)NCCCCCN1CCC(CCCNS(=O)(=O)c2ccc(F)cc2)CC1,20
9,Cc1ncccc1C(=O)Nc1cccc(-c2cccc(-c3nc4cccc(C)c4[nH]3)c2)c1,69
10,N#Cc1ccccc1N1CCN(C2CCC(NC(=O)c3n[nH]c4cc(C(F)(F)F)ccc34)CC2)CC1 (stereo not drawn),34
11,COc1cc(CNC[C@@H](O)[C@H](Cc2ccccc2)NC(=O)c2cc(OC(C)C)cc(N3CCCCS3(=O)=O)c2)cc(OC)c1.Cl,94
12,Cc1ccc(CN2CCCN(Cc3cccc(C(=O)Nc4ccc(C(C)(C)C)cc4)c3)CC2)s1.O=C(O)C(F)(F)F,4
13,CCCNCc1ccc(-c2ccc(CN(CCOC)C(=O)Cc3cccnc3)cc2)nc1.O=C(O)C(F)(F)F,13
14,Cc1cccc2nc(-c3ccc(-c4ccc(CN5CCN(C6CCN(C)CC6)CC5)cc4)s3)[nH]c12.O=C(O)C(F)(F)F,100
15,Cc1nc(C)c(-c2ccc(Cl)cc2Cl)c(O)c1Br,57
16,CN1CCN(c2ccc(-c3nc4ccc(OCc5cc(Cl)cc(Cl)c5)c(C(N)=O)c4[nH]3)cc2)CC1,85
17,O=C(/C=C/c1ccc(Cl)c(Cl)c1)NCCCCCN1CCCC(CNC(=O)Nc2ccc(Oc3ccccc3)cc2)C1 (stereo not drawn),6
18,O=C(CC(=O)C(F)(F)F)c1ccc2c(c1)OCO2,0
19,CC(C)C[C@H](NC(=O)c1cc2cc(OCCN3CCNCC3)ccc2o1)C(=O)NC1CC[C@@H](C)N(C(=O)Nc2ccc(Cl)cc2)CC1=O.O=C(O)C(F)(F)F (stereo partly drawn),92
